Source: PubChem (National Center for Advancing Translational Sciences (NCATS))
Compounds with a hit are over-represented: about 5.3% of the library has one in this group of screens.
LASV entry inh: Lassa virus entry inhibition; Lassa virus pseudotype entry inhibition, cell reporter; Potency, µM (top dose mostly 37.9 µM), for inactives: at the highest dose activity change, negative = inhibition, actives largely listed as inhibitors; hit rate 1.2% among 300,000; calls by dose curve; tested in HEK293 cells; also: nearly all actives have a fitted effect of over 50% in size
VACV mCherry inh: inhibitors of vaccinia virus infection (mCherry reporter signal). Potency, µM (top dose mostly 36.5 µM), inactives show at the top dose activity change, negative = inhibition, usual class: inhibitors. hit rate 0.63% among 310,000. Vaccinia virus mCherry reporter infection, fluorescence; calls by dose curve; tested in A549 cells; also: nearly all actives have a fitted effect of over 35% in size
FMDV inh: blocks foot and mouth disease virus. Potency, µM (titrated, usually from 57.9 µM), for inactives: top-dose activity change, negative = inhibition, usual class: inhibitors. hit rate 1.2% among 410,000. FMDV antiviral cell-based qHTS; calls by dose curve; tested in HEK293T cells; also: read-out not given here; nearly all actives have a fitted effect of over 45% in size
MARV entry inh: blocks Marburg virus binding to or entry into cells | Potency, µM (series often up to 37.8 µM), for inactives: top-dose activity change, negative = inhibition, actives largely listed as inhibitors | hit rate 1.8% among 300,000 | Marburg virus pseudotyped entry inhibition, cell reporter | AID 540276; calls by dose curve; tested in HEK293 cells
HCV inh: inhibitors of hepatitis C virus infection; hit rate 3.4% among 340,000; Huh7.5.1 HCVcc-Cre infection, luciferase reporter, 44 h; AID 651820; Potency, µM (series often up to 41.8 µM), for inactives: top-dose activity change, negative = inhibition, hits mostly inhibitors; active = well fitted inhibition curve with a large enough effect; inconclusive = small, poorly fitted or top-dose-only effect, or another doubt; inactive = no such curve, though single readings can be large or run the other way
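Reporter virus HCVcc-Cre (~0.5 moi) infects cells exposed to compound; seeding density 1,000 cells/well with 4 h settling beforehand. Luminescence, 15 sec read, taken 44 h post-infection following a 15 min RT substrate incubation.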
Vaccinia Venus: vaccinia inhibition (Venus reporter) | Vaccinia virus Venus reporter expression, fluorescence | Potency, µM (titrated, usually from 36.5 µM), without a hit: at the top dose activity change, negative = inhibition, most hits filed as inhibitors | hit rate 0.46% among 330,000 | AID 720580; calls by dose curve; tested in A549 cells; also: nearly all actives have a fitted effect of over 30% in size
* hit, by the source's call; [ ] = dose if it differs, or a comment. % is scaled to controls: 0 for no effect and ±100 for the full control effect; potency is read from the fitted curve at half-maximal effect.

What do the screens show for `O=C(NCC1CCN(Cc2cccc(F)c2)CC1)c1cc2ccc3cccnc3c2[nH]1`?
LASV entry inh: -21.4%[46.1 µM]; VACV mCherry inh: -17.5%; FMDV inh: -24.6%; Vaccinia Venus: -16.9%

How did C[C@]1(C(=O)CSc2nc3ccccc3[nH]2)CCC(=O)O1 do in these assays?
MARV entry inh: -1.1%

Results for Cc1c(CCOC(=O)c2cc([N+](=O)[O-])cc([N+](=O)[O-])c2)sc[n+]1CC(=O)c1ccc(Br)cc1 ?
LASV entry inh: -8.7%; VACV mCherry inh: -12.9%; FMDV inh: -28.3%; MARV entry inh: inconclusive; HCV inh: 10µM*; Vaccinia Venus: -17.7%

How did OC1(c2cccc(C(F)(F)F)c2)CCN(c2ncnc3c2[nH]c2ccccc23)CC1 do in these assays?
LASV entry inh: 15.5%; VACV mCherry inh: inconclusive; FMDV inh: 28.2µM*; MARV entry inh: inconclusive; HCV inh: inconclusive; Vaccinia Venus: inconclusive

How did C#CCOCCOCCOCCNc1nc(N2CCN(C(=O)CCCCCCCCCCNC(=O)Cn3cc(CCCCCN)nn3)CC2)nc(N2CCN(C(=O)CCCCCCCCCCNC(=O)[C@H]([C@@H](C)CC)n3cc(CCCCCN)nn3)CC2)n1 do in these assays?
VACV mCherry inh: inconclusive; FMDV inh: inconclusive; HCV inh: inconclusive; Vaccinia Venus: 10µM*

Results for C=C(C)C1CC23C(=O)[C@]4(C(=O)c5ccccc5)C[C@@]5(C)CCC(CC2C1(C)C)(C4=O)[C@@]35OC (stereo not given in full) ?
MARV entry inh: 8.9%[14.2 µM]

Results for O=C(Nc1ccc(F)cc1)N(Cc1ccco1)Cc1cc2cc3c(cc2[nH]c1=O)OCO3 ?
LASV entry inh: -4.7%; FMDV inh: inconclusive; MARV entry inh: 17.8µM*; HCV inh: -25.1%; Vaccinia Venus: inconclusive

Results for CCCOC(=O)C1=C(C)NC2=C(C(=O)C(C(=O)OC)C(C)C2)C1c1ccc(N(CC)CC)cc1 (stereo not given) ?
LASV entry inh: inconclusive; VACV mCherry inh: -18.8%; FMDV inh: 8.1%; MARV entry inh: inconclusive; HCV inh: 10µM*; Vaccinia Venus: -20.6%

How did O=C1OCCN1C(=O)[C@H]1[C@H](c2ccc([N+](=O)[O-])cc2)C(c2ccc(F)cc2)=NN1c1ccccc1 do in these assays?
VACV mCherry inh: -27.8%; FMDV inh: inconclusive; HCV inh: inconclusive; Vaccinia Venus: inconclusive

What do the screens show for `COc1ccccc1NC(=S)N/N=C1\CC(C)(C)Oc2ccc(O)cc21`?
FMDV inh: inconclusive; HCV inh: 10µM*

Results for Cc1ccc(NC(=O)Cn2c(=O)n(CCC(=O)NCc3ccccc3Cl)c(=O)c3ccccc32)cc1 ?
LASV entry inh: 4.3%[46.1 µM]; VACV mCherry inh: -2.3%; FMDV inh: -13.3%; MARV entry inh: -21.1%[46.1 µM]; Vaccinia Venus: -11.2%

What do the screens show for `Cc1ccccc1NC(=O)c1nnn(-c2ccc3c(c2)OCCO3)c1N`?
LASV entry inh: inconclusive; VACV mCherry inh: 31.7%; FMDV inh: -3.4%; MARV entry inh: inconclusive; HCV inh: 10µM*; Vaccinia Venus: -1.6%

Results for N=c1c2c(-c3ccccc3)c(-c3ccccc3)n(Cc3ccco3)c2ncn1CCN1CCOCC1 ?
LASV entry inh: inconclusive; FMDV inh: -1.7%; MARV entry inh: 10.3µM*; HCV inh: inconclusive

How did O=C(CSc1ncc(-c2ccccc2)[nH]1)Nc1cccc(Br)c1 do in these assays?
LASV entry inh: 13.0%[46.1 µM]; VACV mCherry inh: -17.1%; FMDV inh: 24.9%; MARV entry inh: 9.2%[46.1 µM]; Vaccinia Venus: -13.0%

What do the screens show for `COc1ccccc1/C=N/Nc1cc(C)nc(N2CCOCC2)n1`?
FMDV inh: -8.9%; HCV inh: -28.1%

Results for CCN(CC)c1ccc2cc(C(=O)c3cccs3)c(=O)oc2c1 ?
VACV mCherry inh: 19.8%; FMDV inh: 31.0%; Vaccinia Venus: 177.0%

Results for NS(=O)(=O)c1ccc(NC(=S)Nc2ccn(Cc3cccc4ccccc34)n2)cc1 ?
LASV entry inh: 3.55µM*; VACV mCherry inh: -25.9%; FMDV inh: inconclusive; MARV entry inh: 6.31µM*; HCV inh: 10µM*; Vaccinia Venus: -30.0%

How did CC(C)S(=O)(=O)c1oc(-c2cccs2)nc1S(=O)(=O)c1ccc(F)cc1 do in these assays?
LASV entry inh: inconclusive; VACV mCherry inh: -17.9%[7.34 µM]; FMDV inh: 22.4µM*; MARV entry inh: inconclusive; Vaccinia Venus: -12.7%[7.34 µM]

How did c1ccc2oc(C3=NNC(=NC4CC4)SC3)cc2c1 do in these assays?
LASV entry inh: 7.3µM*; FMDV inh: -53.7%; MARV entry inh: 1.83µM*; HCV inh: 13.3%

How did Cc1ccc(NC(=S)/N=C(\N)Nc2nc(C)c3cc(C)ccc3n2)c(C)c1 do in these assays?
LASV entry inh: 14.9%; VACV mCherry inh: inactive; FMDV inh: -18.7%; MARV entry inh: inconclusive; HCV inh: 2.82µM*; Vaccinia Venus: inconclusive

How did COc1cccc(-c2cc(C(=O)Nc3cc(C)n(Cc4ccc(Cl)cc4)n3)no2)c1 do in these assays?
LASV entry inh: -29.4%; FMDV inh: inconclusive; MARV entry inh: inconclusive; HCV inh: 6.31µM*

Results for Oc1ccc(CN2CCCCC2)c2cccnc12 ?
LASV entry inh: -64.8%; VACV mCherry inh: -34.5%; MARV entry inh: inconclusive; HCV inh: 6.31µM*; Vaccinia Venus: inconclusive

What do the screens show for `COc1cc(C)c(CN2CCC3(CCC(CNC(=O)c4ccnn4C)O3)CC2)cc1C` (stereo not given)?
VACV mCherry inh: inactive; FMDV inh: 1.8%; Vaccinia Venus: -14.2%

How did Cn1nc(-c2ccc(OCC(=O)Nc3cccnc3)cc2)c2ccccc2c1=O do in these assays?
LASV entry inh: -4.2%; FMDV inh: 35.5µM*; MARV entry inh: -12.7%; HCV inh: inconclusive

What do the screens show for `COCC(=O)Nc1cc(C(=O)N2CCN(c3ccccc3)CC2C)c2c(c1)nc(-c1ccncc1)n2C` (stereo not given)?
VACV mCherry inh: -6.1%; FMDV inh: 8.5%; Vaccinia Venus: 4.2%

Results for N=c1c2c(-c3ccccc3)c(-c3ccccc3)n(Cc3ccco3)c2ncn1CCO ?
LASV entry inh: inconclusive; VACV mCherry inh: -27.2%; FMDV inh: inconclusive; MARV entry inh: inconclusive; HCV inh: 12.6µM*; Vaccinia Venus: inconclusive

How did O=C(CCc1ccccc1)N/N=C\c1cc2c(cc1Br)OCO2 do in these assays?
LASV entry inh: inconclusive; VACV mCherry inh: -15.6%; FMDV inh: -4.8%; MARV entry inh: -19.0%; HCV inh: -13.7%; Vaccinia Venus: -11.9%

Results for COc1ccc2[nH]cc(CCNC(=O)/C=C/[C@H]3O[C@@H](n4cc(C)c(=O)[nH]c4=O)C[C@@H]3O)c2c1 ?
VACV mCherry inh: 0.7%; FMDV inh: -17.5%; Vaccinia Venus: -0.8%

What do the screens show for `O=c1c2ccccc2nc(SCc2ccccc2)n1Cc1ccco1`?
LASV entry inh: -3.2%; FMDV inh: inconclusive; MARV entry inh: -0.7%; HCV inh: inconclusive

How did O=C(NN=Cc1c(O)ccc2ccccc12)c1ccc2c(c1)OCO2 do in these assays?
FMDV inh: 19.5%; HCV inh: 5.01µM*

What do the screens show for `Cc1cc(NC(=O)c2cc(-c3ccco3)on2)nn1Cc1ccc(Cl)cc1`?
LASV entry inh: inconclusive; VACV mCherry inh: -8.2%; FMDV inh: -22.2%; MARV entry inh: -11.4%; HCV inh: inconclusive; Vaccinia Venus: inconclusive

What do the screens show for `CC1Cc2ccccc2N1C(=O)NC1CC(=O)N(c2ccc3c(c2)OCCO3)C1` (stereo not given)?
LASV entry inh: -7.2%[46.1 µM]; VACV mCherry inh: -20.5%; FMDV inh: -13.0%; MARV entry inh: inconclusive; HCV inh: -5.2%; Vaccinia Venus: 19.5%

Results for c1coc(CNc2nc3ccccc3n2CCN2CCOCC2)c1 ?
LASV entry inh: -8.3%; VACV mCherry inh: -0.9%; MARV entry inh: 3.0%; HCV inh: inconclusive; Vaccinia Venus: -10.8%
